From PubChem
Methyltransferases = Primary Screen for Target Class Profiling of Small Molecule Inhibitors of Methyltransferases; purified enzyme, MTase-Glo SAH luminescence; stronger effect = lower value; 25,000 compounds, 3.9% hits; calls only at 40 µM; call rule not given here
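Each enzyme was reacted with SAM and its substrate, with compounds tested once at 40 uM; SAH formed was read by MTase-Glo luminescence.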
An asterisk follows results filed as active; i = inactive; + = active, no number; ! = a repeat was not active. The sample as a whole holds a higher share of hits than the screen did. On the % scale 0 is the no-effect control and ±100 the full control effect.

SMILES	Methyltransferases
CCCC1c2cccn2CCN1C(=O)Nc1cc(C)ccc1OC (stereo not given)	i
CCCn1c(=O)c2ccc(C(=O)NC3CCCCC3)cc2n2c(=O)n(CC(=O)Nc3ccccc3)nc12	i
CN1CCN(Cc2ccc(NC(=O)Cc3ccc(Oc4cc(NC(=O)C5CC5)ncn4)cc3)cc2C(F)(F)F)CC1	+
O=C1NC(=O)/C(=C/c2ccc3nccnc3c2)S1	i
O=C1NC(Cc2c[nH]c3ccccc23)C(=O)NC1Cc1c[nH]c2ccccc12 (stereo not given)	i
O=C(CCc1nnc2n(Cc3ccc(F)cc3)c(=O)c3ccccc3n12)N1CCN(c2ncccn2)CC1	i
CCc1cc2c(cc3n2CC(C)(C(=O)NC2CCCCC2)N(Cc2cccc(OC)c2)C3=O)s1 (stereo not given)	i
CCCCN1C(=O)c2cc(C(=O)NCc3ccc(OCC)cc3)nn2CC1(C)C(=O)NC1CCCC1 (stereo not given)	i
Cc1nc(CCNC(=O)c2cnc(-c3cccnc3)nc2)cc(=O)[nH]1	i
CC1(C)COC(=O)[C@@H]1O[C@@H]1O[C@H](CO)[C@@H](O)[C@H](O)[C@H]1O	i
Cc1cccc2nc(CNC(=O)c3cccc(C4CCNC4)c3)cn12 (stereo not given)	i
CN1C(=O)c2cc(C(=O)NCc3cccc(Cl)c3)nn2CC1(C)C(=O)NC1CCCCCC1 (stereo not given)	i
COc1ccc(OC)c2c1cc1n2CC(C)(C(=O)NC2CCCCC2)N(Cc2ccco2)C1=O (stereo not given)	i
Cc1cc2[nH]c(=O)[nH]c2cc1S(=O)(=O)N1CCN(Cc2ccccc2)CC1	i
CCCOc1ccc(CNC(=O)c2ncn3c2C(=O)N(CCC)C(C)(C(=O)NCCC(C)C)C3)cc1 (stereo not given)	i
Nc1cccc(-c2cc3c(Oc4cccc(O)c4)ncnc3[nH]2)c1	+
OC[C@H]1O[C@@H](O[C@H]2[C@H](O)[C@@H](CO)O[C@@H](OCc3ccccc3)[C@@H]2O[C@@H]2OC[C@](O)(CO)[C@H]2O)[C@H](O)[C@@H](O)[C@@H]1O	i
COc1cc2nc(N3CCCC3)nc(NCCCCCN3CCCC3)c2cc1OC	+!
CCCc1cc2c(-c3ccccc3)cc(=O)oc2cc1OCc1ccc(C(=O)O)o1	+
CCCN1C(=O)c2cc(C(=O)NCCc3ccccc3)nn2CC1(C)C(=O)NC1CCCC1 (stereo not given)	i
CN(C)CCN1C(=O)c2ccc(-c3ccco3)n2CC1(C)C(=O)NC1CCCCCCC1 (stereo not given)	i
CC1CCCC(NC(=O)C2(C)Cn3c(cc4sccc43)C(=O)N2CCc2ccc(Cl)cc2)C1C (stereo not given)	i
Cc1cccc(CNC(=O)c2ncn3c2C(=O)N(C2CC2)C(C)(C(=O)NCc2cccc(C)c2)C3)c1 (stereo not given)	i
CN1CCN(C2CCC(n3cc(-c4ccc(Oc5ccccc5)cc4)c4c(N)ncnc43)CC2)CC1 (stereo not given)	+
COc1cc2c(CCNC(C)=O)c[nH]c2cc1O	+
Cc1cc(C)c(NC(=O)N(Cc2ccc3c(c2)Cc2ccccc2-3)C2CCCCCC2)c(C)c1	+
CC(C)CCNC(=O)C1(C)Cn2c(cc3ccccc32)C(=O)N1CCc1cccs1 (stereo not given)	i
